Records with an inconclusive call do not appear. Activity calls are given as the source filed them. Unless noted, the call rests on the fitted dose curve; in most records, active means well fitted curve in the direction sought with a large enough effect in the repeat runs; inconclusive means weak or mixed curves; inactive means no such curve, though single readings can be large; an effect the other way counts as inactive or inconclusive.

Experimental findings from PubChem BioAssay (Tox21) are described below.

Experiment [1] is described as follows: A CellTox Green Cytotoxicity Assay to monitor cytotoxicity in HepG2 cells - 16 hour (AID 1224876). Further: nearly all actives have a fitted effect of over 45% in size. Further: potency means the concentration at half of the fitted maximal effect. An outline of the steps:
(§1)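 HepG2, 600 cells/well premixed w/ CellTox Green; 5 h settle, 37 C/5% CO2; pintool cpd add (DMSO); 37 C, 40 h; fluorescence read at 0, 8, 16, 24, 32, 40 h.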

The nature of experiment [2]: qHTS RealTime-Glo MT Cell Viability Assay in HepG2 cells - 32 hour (AID 1224877). Further: nearly all actives have a fitted effect of over 55% in size. In outline: (§2)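 qHTS, HepG2, 600 cells/well, RealTime-Glo (NanoLuc + prosubstrate) added with cells; 5 h preincubation; DMSO compound addition; 37 C; luminescence at 0/8/16/24/32/40 h.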
Experiment [3] is described as follows: A CellTox Green Cytotoxicity Assay to monitor cytotoxicity in HepG2 cells - 24 hour (AID 1224878). Further: nearly all actives have a fitted effect of over 45% in size. Further: potency means the concentration at half of the fitted maximal effect. In outline: as §1
Experiment [4] is described as follows: A CellTox Green Cytotoxicity Assay to monitor cytotoxicity in HepG2 cells - 40 hour (AID 1224879). Further: nearly all actives have a fitted effect of over 40% in size. Further: potency means the concentration at half of the fitted maximal effect. In outline:
as §1

Experiment [5] is described as follows: qHTS RealTime-Glo MT Cell Viability Assay in HEK293 cells - 0 hour (AID 1224880). Further: top concentration of the series differs between compounds; nearly all actives have a fitted effect of over 45% in size. In outline: (§3)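 Luminescence readout at each listed time point; HEK293, 600 cells/well, RealTime-Glo MT reagent added with cells; compounds pinned (23 nL in DMSO) after 5 h at 37 C; continuous culture at 37 C.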
Experiment [6] can be described thus: A CellTox Green Cytotoxicity Assay to monitor cytotoxicity in HEK293 cells - 32 hour (AID 1224881). Further: nearly all actives have a fitted effect of over 40% in size. In outline:
(§4)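 Read-out: fluorescence of a cell-impermeant cyanine dye staining DNA of dead cells, proportional to cytotoxicity. HEK293, 600 cells/well with reagent, compound (23 nL DMSO) added after 5 h; reads at 0, 8, 16, 24, 32, 40 h.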

Experiment [7] is described as follows: A CellTox Green Cytotoxicity Assay to monitor cytotoxicity in HepG2 cells - 0 hour (AID 1224882). Further: nearly all actives have a fitted effect of over 35% in size. Further: potency means the concentration at half of the fitted maximal effect. In outline: as §1
Experiment [8] is described as follows: A CellTox Green Cytotoxicity Assay to monitor cytotoxicity in HepG2 cells - 32 hour (AID 1224883). Further: nearly all actives have a fitted effect of over 50% in size. Further: potency means the concentration at half of the fitted maximal effect. An outline of the steps:
as §1

A short description of experiment [9]: A CellTox Green Cytotoxicity Assay to monitor cytotoxicity in HEK293 cells - 8 hour (AID 1224884). Further: nearly all actives have a fitted effect of over 35% in size. Further: potency means the concentration at half of the fitted maximal effect. In outline:
as §4

Experiment [10] in a line: qHTS RealTime-Glo MT Cell Viability Assay in HepG2 cells - 16 hour (AID 1224885). Further: nearly all actives have a fitted effect of over 50% in size. In outline: as §2
Experiment [11] can be described thus: qHTS RealTime-Glo MT Cell Viability Assay in HEK293 cells - 8 hour (AID 1224887). Further: top concentration of the series differs between compounds; nearly all actives have a fitted effect of over 50% in size. An outline of the steps:
as §3

Experiment [12] can be described thus: A CellTox Green Cytotoxicity Assay to monitor cytotoxicity in HEK293 cells - 16 hour (AID 1224888). Further: nearly all actives have a fitted effect of over 35% in size. Further: potency means the concentration at half of the fitted maximal effect. In outline: as §4
Experiment [13] is described as follows: qHTS RealTime-Glo MT Cell Viability Assay in HepG2 cells - 0 hour (AID 1224889). Further: nearly all actives have a fitted effect of over 50% in size. In outline:
as §2

The nature of experiment [14]: A CellTox Green Cytotoxicity Assay to monitor cytotoxicity in HepG2 cells - 8 hour (AID 1224890). Further: nearly all actives have a fitted effect of over 45% in size. Further: potency means the concentration at half of the fitted maximal effect. In outline: as §1
Experiment [15] is described as follows: qHTS assay to identify small molecule antagonists of the estrogen receptor alpha (ER-alpha) signaling pathway using the BG1 cell line in the presence of 0.1 nM 17-beta-estradiol - cell viability counter screen (AID 1259241). Further: nearly all actives have a fitted effect of over 40% in size. In outline:
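Viability in VM7Luc4E2 cells after 22 hr compound exposure under 0.1 nM 17beta-estradiol stimulation, by CellTiter-Fluor.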

Experiment [16] can be described thus: qHTS assay to identify small molecule antagonists of the androgen receptor (AR) signaling pathway using the MDA cell line in the presence of 0.5 nM R1881 - cell viability counter screen (AID 1259242). Further: nearly all actives have a fitted effect of over 45% in size. An outline of the steps:
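Live-cell protease fluorescence, CellTiter-Fluor, 30 min at 37C. Cells: MDA-kb2, 3,000/well, preincubated 5 hr. Compounds plus 0.5 nM R1881 final, 16 hr, 37C, 0% CO2.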

Experiment [17] has as its target Estrogen receptor (Homo sapiens) (UniProt P03372). Put plainly: qHTS assay to identify small molecule antagonists of the estrogen receptor alpha (ER-alpha) signaling pathway using the BG1 cell line in the presence of 0.1 nM 17-beta-estradiol (AID 1259244). Further: nearly all actives have a fitted effect of over 50% in size. An outline of the steps: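 Luminescence after ONE-Glo (30 min, room temperature) measured ERE-luciferase activity in VM7Luc4E2 cells treated 22 h with compound and 0.1 nM final 17beta-estradiol as stimulator.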

A short description of experiment [18]: qHTS assay to identify small molecule HDAC inhibitors (AID 1259364). In outline:
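HCT-116 (wild type), 1,500 cells/well, overnight; compound 2 hr 37C 5% CO2; HDAC-Glo I/II reagent 30 min RT; luminescence readout.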

A short description of experiment [19]: qHTS RealTime-Glo MT Cell Viability Assay in HEK293 cells - 24 hour (AID 1224886). An outline of the steps: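 Assay medium contained NanoLuc luciferase plus cell-permeant prosubstrate, added with HEK293 cells at 600 cells/well. After 5 h at 37 C/5% CO2 compounds were added; plates stayed at 37 C for 40 h with serial luminescence reads.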
Experiment [20] can be described thus: qHTS assay to identify small molecule phospholipidosis (PLD) inducers (AID 1259344; active means well fitted curve in the direction sought with a large enough effect; an effect the other way counts as inactive or inconclusive). An outline of the steps: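 Image-based: LipidTOX Red pit count/intensity per well and per cell; HepG2, 24 h compound at 37 C, PFA fixation, Hoechst counterstain.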

Chain of Estrogen receptor (Homo sapiens) (P03372 whole entry, looked up): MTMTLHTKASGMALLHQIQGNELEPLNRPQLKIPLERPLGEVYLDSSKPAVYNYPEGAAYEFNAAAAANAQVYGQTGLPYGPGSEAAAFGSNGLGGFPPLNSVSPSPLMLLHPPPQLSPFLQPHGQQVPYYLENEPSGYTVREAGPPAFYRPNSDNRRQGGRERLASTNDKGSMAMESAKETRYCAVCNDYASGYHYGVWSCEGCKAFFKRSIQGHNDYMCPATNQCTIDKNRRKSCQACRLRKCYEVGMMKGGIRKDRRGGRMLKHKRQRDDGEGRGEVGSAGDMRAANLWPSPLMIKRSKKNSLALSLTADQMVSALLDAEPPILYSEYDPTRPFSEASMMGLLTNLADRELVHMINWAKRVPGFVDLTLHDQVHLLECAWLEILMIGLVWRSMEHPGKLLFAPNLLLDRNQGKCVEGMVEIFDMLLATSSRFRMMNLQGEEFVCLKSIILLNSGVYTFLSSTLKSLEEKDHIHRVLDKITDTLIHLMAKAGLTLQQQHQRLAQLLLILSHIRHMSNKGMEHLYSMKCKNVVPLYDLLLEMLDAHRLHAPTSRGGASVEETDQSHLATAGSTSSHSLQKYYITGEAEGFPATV

Take `CC(Cl)COP(=O)(OCC(C)Cl)OCC(C)Cl` (stereo not given): the Potency entry in [1], in experiment [3], in experiment [4], in experiment [6], in experiment [7] and in experiment [8] was “inactive” throughout. For the same compound, the Potency entry in [9], in [11], in experiment [12], in [13], in [14] and in [15] was “inactive” each time. Further, the Potency result in [16], in experiment [17] and in experiment [18] was “inactive” throughout. Further, the compound was called inactive in [2], in [5] and in experiment [10].
In the case of `CC(=O)N1CCN(c2ccc(O)cc2)CC1`, the Potency entry in [1], in [3], in experiment [4], in [7], in [8] and in experiment [9] was “inactive” each time. The Potency entry in [19], in experiment [11], in [12], in experiment [13], in experiment [14] and in [15] was “inactive” each time. Also, the Potency entry in experiment [16], in experiment [17] and in [18] was “inactive” in each case. The result in [2], in experiment [5] and in [10] was inactive.
Regarding `CC(C)c1ccccc1O`, the Potency result in experiment [1], in [3], in experiment [4], in experiment [7], in experiment [8] and in [9] was “inactive” each time. For the same compound, the Potency result in [19], in experiment [11], in experiment [12], in experiment [13], in experiment [14] and in [16] was “inactive” in each case. The Potency result in experiment [18] is “inactive”. Moreover, the result in experiment [2], in [5] and in experiment [10] was inactive.
As for `Cc1ccc(C(=O)C(=O)O)cc1C`, the Potency result in experiment [1], in experiment [3], in [4], in experiment [7], in [8] and in experiment [9] was “inactive” in each case. Besides, the Potency result in [19], in [11], in [12], in [13], in [14] and in experiment [15] was “inactive” each time. For the same compound, the Potency result in experiment [16], in experiment [17] and in experiment [18] was “inactive” each time. In addition, the compound was classed as inactive in [2], in experiment [5] and in experiment [10].
On to `OC[C@@H](O)[C@H](O)[C@@H](O)[C@@H](O)CO`, for which the Potency entry in [1], in [3], in experiment [4], in [7], in experiment [8] and in experiment [9] was “inactive” throughout. Further, the Potency entry in experiment [19], in [11], in experiment [12], in experiment [13], in [14] and in [15] was “inactive” each time. In addition, the Potency result in [16] and in experiment [17] was “inactive” in each case. Also, the call in [2], in experiment [5] and in experiment [10] was inactive.
As to `O=C(/C=C/c1ccccc1)NCCO`, the Potency in [1] was 9.52 µM (active); in experiment [3] it was 6.74 µM (active); in experiment [4], 6.01 µM (active); in [7], 6.01 µM (active); in experiment [8], 8.49 µM (active); in experiment [9], 9.52 µM (active). For the same compound, the Potency in [12] is 8.49 µM (active); in experiment [14], 10.7 µM (active). Further, the outcome in experiment [2], in [5], in [10] and in experiment [20] was inactive. The Potency result in experiment [19], in [11], in experiment [13], in experiment [15], in experiment [16] and in experiment [17] was “inactive” in each case.
`CCCCCC1Nc2cc(C(F)(F)F)c(S(N)(=O)=O)cc2S(=O)(=O)N1` (stereo not given): the Potency entry in experiment [1], in experiment [3], in experiment [4], in experiment [6], in [8] and in [9] was “inactive” throughout. Besides, the Potency result in experiment [11], in experiment [12], in [13], in [14], in experiment [15] and in experiment [16] was “inactive” in each case. In addition, the Potency entry in experiment [17] and in experiment [18] was “inactive” throughout. Moreover, the compound was classed as inactive in experiment [2], in experiment [5], in experiment [10] and in experiment [20].
On to `Cc1ncc([N+](=O)[O-])n1CC(O)CCl` (stereo not given), for which the Potency result in experiment [1], in experiment [3], in experiment [4], in experiment [6], in [8] and in experiment [9] was “inactive” throughout. Besides, the Potency result in [11], in experiment [12], in [13], in experiment [14], in experiment [15] and in experiment [16] was “inactive” in each case. Moreover, the Potency result in experiment [18] was “inactive”. For the same compound, the call in [2], in experiment [5], in experiment [10] and in experiment [20] was inactive.
